Sampled rows, rich in hits. Any-hit rate of the full collection: about 7.2%.
VLA-4 inh – inhibition in a human VLA-4 binding assay | VLA-4 expressing cells, ligand binding flow cytometry | inhibition, % (about 7 µM as worked out from the volumes in the protocol) | 330,000 compounds, 0.2% hits; in the data active = inhibition above about 50%
SUMO Mot1 rescue – blocks SUMOylation pathway, rescuing yeast Mot1-301 growth; S. cerevisiae Mot1-301 growth rescue, ATP luminescence, 38.5C; percent above DMSO median, 100 means doubled; growth rescue, % at 18.8 µM; 320,000 compounds, 1% hits; AID 2716;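 active = every valid replicate shows activation above 250% relative to neutral control wells; inactive = the rest, any valid replicate at or below 250%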
Bfl-1 A1 inh – inhibitors of the anti-apoptotic protein A1, read as caspase activation | MEF A1-2A-BIM cells, Caspase-Glo 3/7 luminescence, 3 h; percent of clofoctol response, vehicle zero | caspase activation, % (no concentration beside the values) | 330,000 compounds, 0.066% hits | AID 2462;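 active = over half of replicate activation scores above 10%, or exactly half above 10 with the replicate mean above 10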
AHR act – activates the human aryl hydrocarbon receptor. activation, % at 5 µM. AHR-responsive luciferase reporter cells, luminescence. AID 2796. 320,000 compounds, 2.5% hits; in the data active = activation above about 47%
Efflux pump inh – inhibitors of Candida antifungal efflux pumps expressed in yeast. S. cerevisiae Candida pump triplex, Nile Red efflux. inhibition, % at 10 µM. 330,000 compounds, 0.44% hits;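 active = plate passing quality check with inhibition over a set limit, or well fluorescence over plate mean plus 4 SD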;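 also: Nile Red retained in pooled yeast measured as flow cytometry median fluorescence; higher means more Nile Red kept so more efflux inhibition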
ALR inh – blocks human ALR sulfhydryl oxidase activity; 290,000 compounds, 3.8% hits; purified ALR, DTT oxidation, H2O2 HRP-luminol luminescence; P55789; inhibition, % (test concentration not listed);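 active = mean replicate inhibition above about 79%, with every replicate also reaching it, limit read from the data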
Of the large screens only hits and unclear results are named; the others gave an inactive call.

Cc1ccc(NC(=O)C2CCCN(C(=O)c3ccc(Cl)cc3)C2)cc1S(=O)(=O)N1CCOCC1 (stereo not given)	none
CC(Sc1nc2ccccc2s1)C(=O)c1c(N)n(C)c(=O)n(C)c1=O (stereo not given)	ALR inh 99
CC(=O)c1ccccc1Oc1cc(NN2CCCCC2)c([N+](=O)[O-])cc1[N+](=O)[O-]	none (no result: ALR inh)
N#CCC(=O)Nc1ccc(C(=O)NCC2(N3CCOCC3)CCCCC2)cc1	ALR inh 98.7
Cc1oc2c(cc(NS(=O)(=O)c3ccc(C(C)C)cc3)c3ccccc32)c1C(=O)O	none (no result: ALR inh)
O=C(Nc1ccc(Nc2ccccc2)cc1)c1ccc(Cl)cc1	none
Cc1c(C(=O)Nc2ccc(Cl)cn2)oc2ccccc12	AHR act 64 (no result: ALR inh)
O=C(CSc1nccc(=O)[nH]1)Nc1ccc2c(c1)OCCO2	ALR inh 98.3
COc1ccccc1CN1CCC(n2nccc2NC(=O)CCOc2ccccc2)CC1	none
O=C(NNC(=O)c1ccccc1O)c1ccc(Cl)c(S(=O)(=O)N2CCCCC2)c1	ALR inh 97
COc1ccccc1C(O)(C(=O)NNc1ccccc1C)c1ccccc1OC	none
COc1ccc(NC(=O)c2nc[nH]c2C(=O)NCc2ccccc2)cc1	none
Cc1ccc(C(=O)c2sc3nsc(C)c3c2N)cc1	AHR act 64.4
O=C(CCN1CCN(c2ccccc2F)CC1)Nc1ccccc1F	none
O=C(NCCc1nc(-c2ccccc2)no1)c1ccco1	none
Cc1cc(Br)cc(/C=N/NC(=O)c2ccc3c(c2)OCO3)c1O	AHR act 62
Cn1c(=S)[nH]c2cccnc21	ALR inh 97
CCNC(=O)NC(=O)C(C)OC(=O)[C@H](C)NS(=O)(=O)c1c(C)c(C)cc(C)c1C (stereo not given in full)	none
COCC(=O)N(Cc1cc2cc(C)ccc2[nH]c1=O)c1ccc(C)c(C)c1	none
COc1cc(/C=N/NC(=O)/C(=C\c2ccc3c(c2)OCO3)NC(=O)c2ccccc2)ccc1O	AHR act 69
CCOCCc1nn2c(=O)cc(CSCC(=O)Nc3ccc(OC)cc3)nc2s1	none
CN(C)CCCNC(=S)NCC(c1ccc(Cl)cc1Cl)c1c[nH]c2ccccc12 (stereo not given)	none
C/C(=N\NC(=O)CCCNc1ccc(C)cc1)c1ccccn1	ALR inh 98.4 (no result: SUMO Mot1 rescue)
CC1(C)Nc2ccccc2C(=O)N1c1ccc(Br)cc1	AHR act 59.0
COc1ccc(NC(=O)CSc2ccc3nnc(-c4cccnc4)n3n2)cc1	none
Nc1nc(SCC(=O)N2CCCC2)[nH]c(=O)c1NC(=O)c1ccco1	none (no result: ALR inh)
CSc1nc2sc3c(c2c(=O)n1C)CCC(C)C3 (stereo not given)	AHR act 56.0
CCc1c(C(=O)Nc2cc(C)ccc2OC)[nH]c(C)c1C(C)=O	AHR act 52
CN(C)CCn1c2c(c(SCC(=O)Nc3ccc4c(c3)OCCO4)nc1=O)CCCC2	ALR inh 96.8
O=C(CNC(=O)c1ccc(Br)o1)NNC(=O)c1n[nH]c(=O)c2ccccc12	none
CCn1c(=NC(=O)CSC(C)=O)sc2cc(F)ccc21	ALR inh 98
CS/C(N)=N/N=C/c1cc(Br)cc(Br)c1O	AHR act 66
Cc1ccc(N=C(NO)c2nonc2N)cc1	ALR inh 92
CC(=O)N1CCN=C1SCc1c(F)cccc1Cl	ALR inh 98
COc1ccc(NS(=O)(=O)c2ccc(NC(C)=O)cc2)c(OC)c1	none
Cc1ccc(-n2nc(C)c3c2OC(N)=C(C#N)C3c2cccs2)cc1 (stereo not given)	AHR act 68
N=c1n(CC(=O)c2ccc(Br)s2)c2ccccc2n1Cc1ccccc1	AHR act 71.3
O=C(O)CCCCCN1C(=O)C(O)=C(C(=O)/C=C/c2ccccc2)C1c1ccccc1[N+](=O)[O-] (stereo not given)	none
COc1ccc(NC(=O)CN2CCN(c3ccccc3)CC2)cc1	none
COc1c2ccc(OCC/C(C)=C/C(=O)C=C(C)C)cc2nc2occc12	AHR act 75.5
CN(C)C(=O)CCc1ccc2c3c([nH]c2c1)[C@]1(CCc2ccccc2)[C@@H](C(=O)N2CCCCC2)C[C@H](CC(=O)NC(C)(C)C)C(=O)N1CC3	none (no result: VLA-4 inh, SUMO Mot1 rescue, Bfl-1 A1 inh, AHR act, ALR inh)
Cc1ccc(NC(=O)CN2C(=O)S/C(=C/c3ccc(-c4cc(C(=O)O)ccc4C)o3)C2=O)cc1C	none
O=C(Nc1nccs1)c1ccc[nH]c1=O	none
COCCN(C(=O)COC(=O)CCSc1ccc(F)cc1)c1c(N)n(Cc2ccccc2)c(=O)[nH]c1=O	none
O=C(COC(=O)/C=C/c1ccc(C(F)(F)F)cc1)NCc1ccco1	none
O=C(/C=C/c1cccc([N+](=O)[O-])c1)NCCSCc1ccccc1Cl	none
COc1ccc(OCc2cc(C(=O)NC3CCc4ccccc43)no2)c(Cl)c1 (stereo not given)	none
C=CCc1c(C)nc2c(C)cccc2c1SC(=N)N	ALR inh 100
CCOC(=O)/C=C/C(=O)OCC(=O)Nc1ccc([N+](=O)[O-])cc1	none (no result: ALR inh)
Cc1ccc(N(CCC#N)C(=O)COC(=O)C2CCN(S(=O)(=O)c3ccc(C)c(C)c3)CC2)cc1	none
COc1ccc(NC(=O)CS(=O)CC(=O)Nc2ccc(OC)c(OC)c2)cc1 (stereo not given)	ALR inh 87
CCC(C)(C)NC(=O)C(c1cccs1)N(C(=O)c1ccn[nH]1)c1cccc(OC)c1 (stereo not given)	none
O=C(Nn1c(=S)[nH]c2ccccc2c1=O)c1ccncc1	none (no result: SUMO Mot1 rescue)
CCN1CCN(C(=O)CCCn2c(C)c3cnn(-c4ccccc4)c(=O)c3c2C)CC1	SUMO Mot1 rescue 332.4 (no result: ALR inh)
COc1ccc(NC(=O)NNC(=O)COc2ccc3cc(Br)ccc3c2)c(OC)c1	none
CC(=O)c1cccc(Nc2nc(-c3ccccc3)cs2)c1	AHR act 56.2
O=[N+]([O-])c1ccc2nc(-c3ccccc3[N+](=O)[O-])[nH]c2c1	none
COc1ccc(-c2nc(CS(=O)CC(=O)NCCc3ccc(OC)c(OC)c3)c(C)o2)cc1 (stereo not given)	ALR inh 98
COc1ccccc1N1CCN(C(=O)CSc2nc3ccccc3nc2N2CCC(C)CC2)CC1	none
COc1ccc(-c2nc(CS(=O)CC(=O)NCCc3ccc(C)cc3)c(C)o2)cc1OC (stereo not given)	ALR inh 99
Cc1ccc(-n2c(SCC(=O)N3CCOCC3)nnc2-c2ccncc2)cc1C	none
CC(=O)Nc1ccccc1C(=O)C(=O)Nc1ccccc1	none
O=C(N/N=C/c1ccc(O)cc1O)/C(=C/c1ccccc1)CCO	ALR inh 81
Cc1ccc(NC2CCCN(C(=O)c3cn4cc(Cl)ccc4n3)C2)cc1C (stereo not given)	ALR inh 99 (no result: SUMO Mot1 rescue, Bfl-1 A1 inh)
